# Data reported in PubChem BioAssay (NCI).
# About 83,000 compounds went through this panel and 20% of them were active in at least one assay; those are over-represented in the sample as a whole.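 Note: values are percent growth. 100 is the growth of untreated cells, values between 100 and 0 indicate rising inhibition; between -100 and 0 indicates cell death.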 The source made the active and inactive calls. How the source made its calls: active means growth percent below 10; inactive means the rest.
# Tested on: NCI-H522 lung
# Test: NCI-60 one-dose screen, 48 h (100 = growth as untreated, 0 = no growth, -100 = all killed)
# Conditions: 10 µM unless noted
row,Structure (SMILES),growth
1,C/C(=N\N=C1/C(=O)Nc2ccc(Cl)cc21)c1ccc2c(c1)Nc1ccccc1S2,-34% (active)
2,CCCSc1nc(NCCc2c[nH]c3ccccc23)c(C#N)c(-c2ccc(F)cc2)n1,61.3% (inactive)
3,COc1cc(C2CC(c3cc(OC)c(OC)c(OC)c3)=NN2C(C)=O)ccc1OCc1ccccc1 (stereo not drawn),26.8% (inactive)
4,Cc1cc2c(cc1Cl)C(=O)/C(=C/c1ccccc1)O2,-75% (active)
5,COc1ccc2[nH]cc(-c3nc(N)nnc3-c3cn(C)c4ncccc34)c2c1,34.3% (inactive)
6,Cc1ccc(C(=O)CSc2nc3ccc(F)cc3c(=O)n2-c2ccc(Cl)cc2)cc1,63.8% (inactive)
7,CCCCSc1nc(NCCc2c[nH]c3ccccc23)c(C#N)c(-c2ccccc2)n1,47.4% (inactive)
8,Cn1cc(-c2nc(N)nnc2-c2c[nH]c3ccc(Br)cc23)c2cccnc21,31.8% (inactive)
9,CN(C)CCOc1ccc(C(=O)C2[C@H](c3ccc(Cl)cc3)[C@@H](c3ccccc3)NC23C(=O)Nc2ccc(Br)cc23)cc1 (stereo partly drawn),-2.86% (active)
10,CN1CCN(/C(=N\c2sc(-c3ccccc3)nc2-c2ccccc2)c2ccccc2)CC1,87.3% (inactive)
11,CCCSc1nc(NCCc2c[nH]c3ccccc23)c(C#N)c(-c2ccccc2)n1,57.9% (inactive)
12,CCN(CC)c1ccnc(CNCCSC(c2ccccc2)(c2ccccc2)c2ccc(OC)cc2)c1,-67.8% (active)
13,COc1cc2oc(-c3cccc(C(=O)Nc4cccc([N+](=O)[O-])c4)c3)cc(=O)c2c(OC)c1OC,-46% (active)
14,O=C(COc1ccc(NC(=O)Nc2ccc(Cl)c(Cl)c2)cc1)N=Nc1c(O)[nH]c2ccc([N+](=O)[O-])cc12,61.1% (inactive)
15,COc1cc(-c2nc3cc(Cl)c(Cl)cc3[nH]2)ccc1OCc1nnc(-c2cccs2)o1,51.8% (inactive)
16,CCCCCCCCc1ccc(C(=O)Nc2ccc(C)cc2C(=O)O)cc1C,-0.59% (active)
17,CCOP(=O)(OCCCl)c1nc(-c2ccc(C)cc2)oc1NCc1ccccc1 (stereo not drawn),69.1% (inactive)
18,NS(=O)(=O)c1ccc(N=Nc2c(O)n(CC(=O)Nc3ccccc3)c3ccccc23)cc1,31.6% (inactive)
19,CC1(C)CC[C@]2(C(=O)Nc3ccccc3)CC[C@]3(C)C(=CCC4[C@@]5(C)C[C@@H](O)[C@H](O)[C@@](C)(CO)C5CC[C@]43C)C2C1 (stereo partly drawn),41.6% (inactive)

row,Structure (SMILES),growth
1,COc1ccccc1C(=O)NN1C(=O)/C(=C/C2=Cc3ccccc3OC2)SC1=S,97.9% (inactive)
2,COc1ccc(NC(=O)[C@H](CO)NC(=O)OC(C)(C)C)cc1C(=O)Nc1cccc(C2CC(=O)c3c(cc(OC)c(OC)c3OC)O2)c1 (stereo partly drawn),31.4% (inactive)
3,COc1ccc(C2(SCCNCc3cc(N(C)C)ccn3)c3ccccc3C=Cc3ccccc32)cc1,-17.2% (active)
4,COc1ccc2[nH]c(O)c(N=NC(=O)COc3ccc(NC(=O)Nc4ccccc4)cc3)c2c1,21.1% (inactive)
5,COc1cc(/C=C/C(=O)c2ccc(C)cc2)ccc1Oc1nc(Nc2ccc(F)cc2)nc(N(C)C)n1,44.8% (inactive)
6,CCN(CC)CCOc1ccc(Nc2ncc3cc(-c4ccc(O)c(C#N)c4)c(=O)n(C)c3n2)cc1,83.1% (inactive)
7,CC(/C=C1\SC(=S)N(CCCC(=O)NC(CC(C)C)C(=O)O)C1=O)=C\c1ccccc1 (stereo not drawn),84.2% (inactive)
8,COc1cc2c(c(OC)c1OC)C(=O)CC(c1cccc(NC(=O)c3cc(N)ccc3Cl)c1)O2 (stereo not drawn),8.06% (active)
9,CC(=O)OC[C@@]1(C)C2CC[C@]3(C)C(CC=C4C5CC(C)(C)CC[C@]5(C(=O)Nc5cccc(C)c5)CC[C@]43C)[C@@]2(C)C[C@@H](OC(C)=O)[C@@H]1OC(C)=O (stereo partly drawn),40.3% (inactive)
10,CCCCc1c(Nn2cnnn2)no[n+]1[O-],-21.9% (active)
11,CC(C)Sc1nc(NCCc2c[nH]c3ccccc23)c(C#N)c(-c2ccc(F)cc2)n1,39.8% (inactive)
12,C=C1CCC2C3(C)COC(c4ccc(F)cc4)OC3CCC2(C)C1CC(O)C1=CCOC1=O (stereo not drawn),-28.2% (active)
13,NS(=O)(=O)c1ccc(N=Nc2c(O)n(CC(=O)Nc3ccccc3Cl)c3ccccc23)cc1,51.8% (inactive)
14,Cc1ccccc1[C@H]1C(C(=O)c2ccc(Cl)cc2)C2(N[C@@H]1c1ccccc1)C(=O)Nc1ccc(Cl)cc12 (stereo partly drawn),-48.6% (active)
15,CCCCCCCCc1ccc(S(=O)(=O)Nc2ccc(CC)cc2C(=O)O)cc1,91.4% (inactive)
16,CCC(C)(C)c1ccc(OCCCCN2CCN(c3ccncc3)CC2)cc1,36% (inactive)
17,COc1ccc(C(=O)/C=C/c2ccc(Oc3nc(Nc4ccc(F)cc4)nc(N(C)C)n3)c(OC)c2)cc1,49.7% (inactive)
18,S=c1c2ccccc2nc2n1CCc1c-2[nH]c2ccccc12,56.7% (inactive)
19,CCOC(=O)COc1c(OC)c(OC)cc2oc(-c3cccc(C(=O)Nc4ccc(Cl)cc4)c3)cc(=O)c12,46% (inactive)
